Screening results deposited in PubChem BioAssay by several laboratories.
PP1 inh – PP1-alpha phosphatase inhibitors, primary screen, counter-screen for PP5 inhibitor project, biochemical, fluorescence, OMFP substrate, single point | inhibition, % at 6.7 µM | purified PP1alpha | 0.9% of 320,000 active;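 active = inhibition above the mean inhibition of all tested compounds plus 3 SD, computed separately for each screening campaign, cut at about 15% in these data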
PP5 inh – PP5 phosphatase inhibitors, primary screen, biochemical, fluorescence | Serine/threonine-protein phosphatase 5 (Homo sapiens), P53041 | purified PP5c, OMFP substrate fluorescence | inhibition, % at 6.7 µM | AID 1987, 2009 | 0.18% of 320,000 active;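 active = inhibition above the campaign's mean inhibition across all tested compounds plus 3 SD, cut at about 9.5% in these data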;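 also: 0% = DMSO only and 100% = 100 µM cantharidin control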
Target sequence (P53041 whole entry, looked up): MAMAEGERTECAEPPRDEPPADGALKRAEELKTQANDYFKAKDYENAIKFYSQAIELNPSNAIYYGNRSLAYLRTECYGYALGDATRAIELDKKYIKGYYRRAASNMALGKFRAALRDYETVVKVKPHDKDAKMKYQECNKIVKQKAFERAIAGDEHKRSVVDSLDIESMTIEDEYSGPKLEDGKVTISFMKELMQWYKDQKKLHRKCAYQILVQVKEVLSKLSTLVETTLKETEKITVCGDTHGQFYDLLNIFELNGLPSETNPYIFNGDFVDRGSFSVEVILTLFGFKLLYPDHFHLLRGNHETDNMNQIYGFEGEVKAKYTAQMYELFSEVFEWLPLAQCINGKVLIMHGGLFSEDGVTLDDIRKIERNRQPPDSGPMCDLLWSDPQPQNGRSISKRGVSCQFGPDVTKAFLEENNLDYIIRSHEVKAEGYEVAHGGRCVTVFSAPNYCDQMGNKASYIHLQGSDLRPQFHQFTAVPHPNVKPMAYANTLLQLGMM
STK33 kinase inh – inhibitors of purified STK33 kinase, primary screen, biochemical, ADP-Glo luminescence, homogeneous, cell-free; Serine/threonine-protein kinase 33 (Homo sapiens), Q9BYT3; MBP phosphorylation; inhibition, % at 10 µM; 0.073% of 320,000 active; AID 2661, 2010;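 active = inhibition at or above 25%, using the most active replicate where run in duplicate; inactive = inhibition below 25%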
HIF activator – HIF pathway transcriptional activators, primary screen, cell-based, U2OS HRE-luciferase, luminescence; U2OS HRE-luciferase reporter; normalized: DMSO 0%, desferrioxamine 100%; activation, % at 7.5 µM (by protocol); 0.32% of 300,000 active; AID 1910, 2009;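 active = mean activation of at least 10% of the iron chelator positive control signal, with at least half of replicates also reaching 10%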
Dyrk1A ADPGlo – rat Dyrk1A kinase inhibitors, primary screen, biochemical, single point, plate reader; Dual specificity tyrosine-phosphorylation-regulated kinase 1A (Rattus norvegicus), Q63470; ADP-Glo luminescence, NFATc1 peptide; inhibition, % at 12.5 µM; 0.43% of 310,000 active; AID 504441, 2011; in the data active = inhibition above about 50%;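 also: plate controls were vehicle with enzyme for no effect and no enzyme for full effect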
PP5 conf – PP5 phosphatase inhibitors, confirmation, biochemical, fluorescence, human. shares compounds with PP5 inh. Purified PP5, fluorogenic phosphatase substrate. inhibition, % at 6.7 µM. 22% of 460 active; in the data active = inhibition above about 9.5%
PP1 counter 3x – PP1 phosphatase inhibitors, counter-screen for PP5 inhibitor project, biochemical, fluorescence, triplicate. shares compounds with PP5 inh. AID 2355, 2010. 4% of 460 active. PP1 enzyme, fluorescent phosphatase substrate. inhibition, % at 6.7 µM; in the data active = inhibition above about 16%
Active calls of the source: *; nt = no result shown. Compounds with a hit are over-represented: about 1.5% of the library has one in this group of screens.

SMILES | PP1 inh | PP5 inh | STK33 kinase inh | HIF activator | Dyrk1A ADPGlo | PP5 conf | PP1 counter 3x
Cc1cc(OCC(=O)c2ccc(Br)cc2)ccc1N1C(=O)CCC1=O | -1.7 | 12.8* | 3.8 | -0.3 | -2.3 | -5.7 | -2.9
COc1ccc(N2CCN(c3ccc(S(=O)(=O)N(C(C)C)C(C)C)cn3)CC2)cc1 | -2.5 | -0.1 | -0.9 | 0.0 | -4.1 | nt | nt
Cc1cc(C)cc(NC(=O)C2C3C=CC(O3)C2C(=O)O)c1 (stereo not drawn) | 1.4 | 19.9* | -1.9 | 1.7 | 5.4 | 0.0 | 18.9*
O=C(CSc1nc2ccc(Nc3nc(N4CCOCC4)nc(N4CCOCC4)n3)cc2s1)Nc1ccccc1Cl | nt | nt | 0.2 | -0.4 | -3.5 | nt | nt
CCOC(=O)C1Nc2ccc(Br)cc2C2C=CCC12 (stereo not drawn) | 11.1 | 0.8 | -0.1 | -0.4 | 16.5 | nt | nt
CC(=O)C1=C(C)OC2(O)c3ccccc3C(=O)C12O (stereo not drawn) | 8.6 | 14.4* | -0.1 | 0.8 | nt | 34.5* | 2.5
CCOc1cc(/C=C(\C#N)C(=O)Nc2ccccn2)ccc1O | 0.5 | -1.4 | -0.9 | -0.1 | 17.3 | nt | nt
CC1(C(=O)Nc2ccc3c(c2)OCCO3)CC1(Cl)Cl (stereo not drawn) | -3.1 | 19.4* | -0.1 | 0.3 | -4.6 | -5.2 | -3.7
O=C(O)c1cc(S(=O)(=O)NCCCN2CCCC2=O)ccc1Cl | nt | nt | -1.2 | nt | -2.4 | nt | nt
Cc1ccc(/C=C(\C#N)c2nn(-c3ccccc3)c(N)c2C#N)cc1 | 1.6 | 0.3 | -1.6 | 9.8* | 1.1 | nt | nt
COc1ccc(C(CNC(=O)c2cccc(NS(=O)(=O)c3ccccc3)c2)N2CCCC2)cc1 (stereo not drawn) | nt | nt | nt | nt | -1.3 | nt | nt
CCOC(=O)C1=C(C)OC2(O)c3ccccc3C(=O)C12O (stereo not drawn) | 2.3 | 12.2* | -0.1 | -0.5 | nt | 40.6* | 13.1
Cc1cccc(/C=N\NC(=O)c2ccc(Cl)cc2)c1O | 0.7 | 1.8 | -0.2 | 41.6* | 5.6 | nt | nt
COc1ccc(C(CNC(=O)c2cccc(NS(=O)(=O)c3ccc(Br)cc3)c2)N(C)C)cc1 (stereo not drawn) | 3.8 | -1.1 | 0.8 | 0.2 | -1.5 | nt | nt
CC(=O)c1ccc(NC(=O)C(C)OC(=O)COc2ccc(C#N)cc2)cc1 (stereo not drawn) | -1.1 | 0.4 | -0.1 | 0.6 | -0.6 | nt | nt
FC(F)(F)c1cnc(N2CCCN(C(=S)Nc3ccccc3)CC2)c(Cl)c1 | 3.2 | 5.8 | -2.4 | -0.4 | 11.1 | nt | nt
C#CCOCCOCCOCCNc1nc(N2CCN(C(=O)[C@H]([C@@H](C)CC)n3cc([C@@H](N)CC(C)C)nn3)CC2)nc(N2CCN(C(=O)[C@H](Cc3cc4ccccc4[nH]3)n3cc([C@@H](N)C(C)CC)nn3)CC2)n1 (stereo partly drawn) | nt | nt | nt | -0.1 | nt | nt | nt
O=c1[nH]c(Nc2ccccc2)cc2ccccc12 | -0.5 | 10.8* | 1.6 | 0.0 | 35.0 | 33.9* | 0.0
COc1ccc(-c2cccc3c2NC(=O)C3=O)cc1OC | nt | nt | nt | nt | 7.8 | nt | nt
COc1ccc(C(=O)Nc2ccc(OCC(F)(F)C(F)F)c(C(F)(F)F)c2)cc1OC | 10.9 | 12.4* | -0.4 | 0.6 | -2.8 | 11.2* | 7.6
CC1=C(C(=O)Nc2cc(-c3cccc(F)c3)[nH]n2)C2(CCCCC2)OC1=O | 4.1 | 10.2* | 0.7 | nt | -3.2 | 14.6* | 4.8
Cc1csc(NC(=O)C2C3C=CC(O3)C2C(=O)O)n1 (stereo not drawn) | -2.1 | 15.5* | -1.5 | -0.4 | -10.8 | 15.1* | 14.2
Cc1ccc(C(=O)Oc2ccc(N3C(=O)CCC3=O)c(C)c2)cc1 | -3.0 | -1.5 | -0.7 | 0.7 | -2.2 | nt | nt
O=C(N/N=C/c1ccccc1OC(F)F)NC1CCCCC1 | 5.1 | 10.9* | 0.7 | 0.2 | -0.5 | -1.9 | -2.1
COc1ccc(C(CNC(=O)c2cccc(Br)c2)N2CCCC2)cc1 (stereo not drawn) | -2.4 | 10.5* | -0.3 | -0.4 | 4.3 | -2.9 | -4.6
SMILES | PP1 inh | PP5 inh | STK33 kinase inh | HIF activator | Dyrk1A ADPGlo | PP5 conf | PP1 counter 3x
O=C(NCC1CCCO1)c1cc2c([nH]c3ccccc32)c(-c2cccc(Cl)c2)n1 (stereo not drawn) | 10.5 | 10.9* | 0.0 | 0.3 | -9.9 | 2.7 | 6.3
COc1cc(/C=C/C(=O)O)ccc1O | -4.3 | -0.1 | 7.5 | 0.0 | 47.6 | nt | nt
CCOc1ccc(NC(=S)Nc2ccc3nsnc3c2)cc1 | 10.5 | 11.6* | -1.0 | 4.8 | 8.9 | 49.2* | 3.0
O=C(O)C1C2C=CC(O2)C1C(=O)Nc1cccc(C(F)(F)F)c1 (stereo not drawn) | 8.9 | 32.8* | -0.6 | -10.1 | -1.5 | -2.8 | 6.0
COC(=O)C(Cc1ccccc1)NC(=O)c1cc(S(=O)(=O)N(C)C)ccc1Cl (stereo not drawn) | -1.5 | -0.1 | 1.3 | -0.6 | nt | nt | nt
N#Cc1cccc(NC(=O)CSc2sc3c(O)cc(=O)[nH]c3c2C#N)c1 | 9.3 | 1.8 | 1.8 | 0.5 | 4.9 | nt | nt
CCCN(CCC)S(=O)(=O)c1ccc(NS(=O)(=O)c2ccc(F)cc2)cc1 | 2.7 | 2.1 | -0.4 | -0.4 | 7.4 | nt | nt
COc1ccc(OC)c(CN2CCN(C(=O)c3cc4ccccc4cc3O)CC2)c1 | -2.6 | 4.4 | -1.3 | -0.4 | 4.3 | nt | nt
CCOC(=O)c1c(C)n(-c2ccc(C)cc2)c2ccc(OCC(O)CNCCCO)cc12 (stereo not drawn) | -0.9 | 0.3 | 1.8 | nt | 1.4 | nt | nt
Cc1ccc(/C=N/Nc2ccc3ccccc3n2)o1 | 2.9 | -0.1 | 1.2 | nt | 9.8 | nt | nt
C=CCc1ccc(O)c(-c2cc(CC=C)ccc2O)c1 | 6.4 | 11.4* | -0.6 | -0.1 | 10.6 | 3.2 | 5.9
CC(C)Cn1cnc2c(c(-c3ccccc3)c(-c3ccccc3)n2Cc2ccco2)c1=N | 6.1 | 3.5 | 0.5 | 0.9 | 0.4 | nt | nt
CCCc1[nH]c2ccc(C#N)cc2c1CCC | 2.2 | 12.5* | -0.5 | 0.8 | -3.0 | 6.7 | 6.2
COc1ccc(C(=O)c2nccc3cc(OC)c(OC)cc23)cc1OC | 2.5 | 13.1* | -0.7 | nt | 6.5 | 48.0* | 7.3
COc1ccccc1N1CCN(C(=O)c2ccc(COc3cccc4c3OC(C)(C)C4)cc2)CC1 | 2.0 | 11.7* | 0.5 | 0.2 | -1.0 | 2.2 | 0.5
COc1ccc(NC(=S)Nc2ccc3nsnc3c2)cc1 | 3.0 | 11.9* | 1.2 | -1.1 | 11.2 | 47.4* | 0.3
CC(=O)c1cccc(-c2ccc3c(=O)[nH]c(Nc4ccccc4)cc3c2)c1 | 13.4 | 9.7* | -0.1 | -0.8 | -8.0 | 29.4* | 20.9*
COc1ccc(C(=O)NC2=Nc3ccccc3N=C(C)C2c2ccccc2)cc1 (stereo not drawn) | 0.6 | 2.1 | -0.8 | 24.9* | -7.8 | nt | nt
O=C1C(=O)c2ccccc2C(O)=C1c1ccccc1F | -3.6 | 0.5 | 1.3 | 0.3 | 22.7 | nt | nt
CC(=O)Nc1ccc(-c2cn3cc(C)ccc3n2)cc1 | -1.1 | 2.0 | -0.2 | 0.0 | 3.0 | nt | nt
